{
  "source": "PubChem BioAssay (EPA / NIEHS)",
  "note": "Values joined by “and” are separate entries in the source; they are usually repeats but may differ in a detail not shown here. Equal entries are not always repeated. Active and inactive are the calls of the source. Rule for the calls: active = hit-call score of the fitted dose curve at least 0.9, where 1 is the maximum; inactive = score below 0.9.",
  "data": [
    {"read-out": "Interleukin-1 alpha (IL1a), IL1A (gene 3552)", "test": "BSK_KF3CT_IL1a: BioMAP Diversity Plus: KF3CT Assay for Interleukin-1 alpha (IL1a) Biomarker Activity (AID 2283070)", "settings": "primary human keratinocytes with fibroblasts; actives raise or lower the signal", "method": "BSK_KF3CT is a cell-based, multiplexed-readout assay that uses keratinocytes and foreskin fibroblasts, a human skin primary cell co-culture, with measurements taken at 24 hours after chemical dosing in a 96-well plate.BSK_KF3CT_IL1a is an assay component measured in the BSK_KF3CT assay. It measures IL-1a antibody related to regulation of gene expression using ELISA technology.Data from the assay component BSK_KF3CT_IL1a was analyzed into 1 assay endpoint. This assay endpoint, BSK_KF3CT_IL1a, was analyzed with bidirectional fitting relative to DMSO as the negative control and baseline of activity. Using a type of binding reporter, gain or loss-of-signal activity can be used to understand changes in the signaling as they relate to the gene IL1A. Furthermore, this assay endpoint can be referred to as a primary readout, because this assay has produced multiple assay endpoints where this one serves a signaling function. To generalize the intended target to other relatable targets, this assay endpoint is annotated to the cytokine intended target family, where the subfamily is interleukins.\nThe levels of cell surface (or secreted, indicated by the prefix \"s\") biomarker endpoints were measured by ELISA. Overt cytotoxicity to cells in confluent adherent cultures (all systems other than the BT system) was assessed by measuring total protein levels using sulforhodamine B (SRB) staining in parallel cultures at the time of biomarker measurements, indicated as SRB endpoints. For proliferation assays for adherent cell types, individual cell types are cultured at sub-confluence and relative cell numbers quantified by SRB staining at time points optimized for each system (48 h: 3C and CASM3C systems; 72 h: BT and HDF3CGF systems; 96 h: SAg system). SRB was performed by staining cells with 0.1% SRB after fixation with 10% TCA and reading wells at 560 nm.Viability and proliferation of PBMC (T cells) was quantified by Alamar Blue reduction for the SAg and BT systems. For PBMC viability (referred to as PBMC Cytotoxicity within the assay endpoint names), cells were plated (75,000/well in a 96-well plate) and then chemical samples added for 1 h before addition of activators, SEB and TSST-1 (20 ng/mL final concentration each). Cells were incubated for 90 h. Then, Alamar Blue (20 uL/well) (Invitrogen, Cat DAL1100) was added for 6 h, and the plates were read with a fluorescence microplate reader at 546/580 nm (excitation/emission). For PBMC proliferation, cells were plated and activated as above but incubated for only 16 h prior to addition of Alamar Blue. Plates were read after 6 h.", "values": [
      {"smiles": "Cc1c(C(N)=O)cc([N+](=O)[O-])cc1[N+](=O)[O-]", "outcome": "inactive"},
      {"smiles": "CCCCC(CC)COC(=O)C=Cc1ccc(OC)cc1", "note": "(configuration not stated)", "outcome": "inactive"},
      {"smiles": "COC(=O)/C=C\\C(=O)OC", "outcome": "inactive"},
      {"smiles": "CN(C)c1ccc(C(c2ccccc2)c2ccc(N(C)C)cc2)cc1", "outcome": "inactive"},
      {"smiles": "CCCCCCC(O)CCCCCCCCCCC(=O)OC", "note": "(configuration not stated)", "outcome": "inactive"},
      {"smiles": "CCCCCCCCCCCCCCCCCC[N+](C)(C)C", "AC50": "6.81 µM (active)"},
      {"smiles": "CC[N+](CC)(CC(=O)Nc1c(C)cccc1C)Cc1ccccc1", "note": "(tested in a mixture with another compound)", "outcome": "inactive"},
      {"smiles": "COc1cc(CNC(=O)CCCC/C=C/C(C)C)ccc1O", "outcome": "inactive"},
      {"smiles": "COc1ccc(C(=O)c2ccccc2O)c(O)c1", "outcome": "inactive"},
      {"smiles": "Sc1nc2ccccc2s1", "outcome": "inactive"},
      {"smiles": "O=C(C(=O)c1ccccc1)c1ccccc1", "outcome": "inactive"},
      {"smiles": "Cc1cccnc1", "outcome": "inactive"},
      {"smiles": "CC(C)C1OCCN1CCOC(=O)NCCCCCCNC(=O)OCCN1CCOC1C(C)C", "note": "(configuration not stated)", "outcome": "inactive"},
      {"smiles": "CCC(C)=NO", "outcome": "inactive"},
      {"smiles": "CN(C)Cc1cc(C(C)(C)C)c(O)c(C(C)(C)C)c1", "outcome": "inactive"},
      {"smiles": "C1CN(CCOCCN2CCOCC2)CCO1", "outcome": "inactive"},
      {"smiles": "CCCCCCCCCC/C=C/C1CC(=O)OC1=O", "note": "(configuration not stated)", "outcome": "inactive"},
      {"smiles": "CN(C)CCC(c1ccc(Cl)cc1)c1ccccn1", "note": "(configuration not stated)", "outcome": "inactive"},
      {"smiles": "CC(C)CC(=O)CC(C)CC(C)C", "note": "(configuration not stated)", "AC50": "35 µM (active)"},
      {"smiles": "COc1ccccc1Oc1c(NS(=O)(=O)c2ccc(C(C)(C)C)cc2)nc(-c2ncccn2)nc1OCCO", "outcome": "inactive"},
      {"smiles": "CCC[Si](OC(C)=O)(OC(C)=O)OC(C)=O", "outcome": "inactive"},
      {"smiles": "O=[N+]([O-])c1cc(S(=O)(=O)Nc2ccccc2)ccc1Nc1ccccc1", "AC50": "31 µM (active) and 32.2 µM (active)"},
      {"smiles": "CCCCCCCCCCC1CO1", "note": "(configuration not stated)", "AC50": "25.3 µM (active)"},
      {"smiles": "Oc1cccc2ccccc12", "outcome": "inactive"},
      {"smiles": "OC(C(F)(F)F)(C(F)(F)F)C(O)(C(F)(F)F)C(F)(F)F", "AC50": "52.7 µM (active) and 54 µM (active)"},
      {"smiles": "CC[N+](CC)(CC(=O)Nc1c(C)cccc1C)Cc1ccccc1", "outcome": "inactive"},
      {"smiles": "Cc1cc(-n2nc3ccc(Cl)cc3n2)c(O)c(C(C)(C)C)c1", "outcome": "inactive"}
    ]}
  ]
}
